These results are taken from PubChem BioAssay.

Experiment [1] has as its system PRMT1 (protein arginine N-methyltransferase 1). The experiment in a line: PRMT1 binders on small-molecule microarrays, primary screen, biochemical, small-molecule microarray, 635 nm fluorescence (AID 1088).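 Also: binding of Prmt1 protein to compounds spotted on small-molecule microarray slides.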 To be noted: small-molecule microarray binding, higher = more signal.
Experiment [2] can be described thus: yeast growth modulation, basal conditions, primary screen, YJM789 clinical isolate, OD600, 24 h (AID 1089).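 Also: growth of clinical yeast isolate S. cerevisiae YJM 789 seeded 1000 cells per well; test concentration not given here.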 The settings on record: S. cerevisiae YJM789 growth, higher = more signal, called active from +8 up or from −8 down.
Experiment [3] is described as follows: fission yeast growth modulation, primary screen, strain 972, OD600, 24 h, no modulator (AID 1090).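 Also: basal condition with compound alone and no growth modifier present; test concentration not given here.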 The settings on record: S. pombe 972 growth, higher = more signal, called active from +8 up or from −8 down.
Experiment [4] in a line: S. cerevisiae growth modulation with rapamycin, primary screen, strain BY4716, OD600, 96 h (AID 1091). Also: test concentration not given here. The settings on record: higher = more signal, called active from +8 up or from −8 down.
In experiment [5] the target is Torsin-1A-interacting protein 2 (Homo sapiens) (UniProt Q8NFQ8). Nature of the experiment: LULL1 binders on small-molecule microarray, primary screen, cell lysate, human LULL1 lysate, 635/667 nm fluorescence (AID 1092).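 Also: probe is lysate of COS7 cells overexpressing human LULL1; score merges per-feature 667 nm fluorescence with signal-to-noise.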 The settings on record: hLULL1 lysate binding, 635 nm fluorescence, higher = more signal.
Torsin-1A-interacting protein 2 (Homo sapiens), sequence (Q8NFQ8 whole entry, looked up): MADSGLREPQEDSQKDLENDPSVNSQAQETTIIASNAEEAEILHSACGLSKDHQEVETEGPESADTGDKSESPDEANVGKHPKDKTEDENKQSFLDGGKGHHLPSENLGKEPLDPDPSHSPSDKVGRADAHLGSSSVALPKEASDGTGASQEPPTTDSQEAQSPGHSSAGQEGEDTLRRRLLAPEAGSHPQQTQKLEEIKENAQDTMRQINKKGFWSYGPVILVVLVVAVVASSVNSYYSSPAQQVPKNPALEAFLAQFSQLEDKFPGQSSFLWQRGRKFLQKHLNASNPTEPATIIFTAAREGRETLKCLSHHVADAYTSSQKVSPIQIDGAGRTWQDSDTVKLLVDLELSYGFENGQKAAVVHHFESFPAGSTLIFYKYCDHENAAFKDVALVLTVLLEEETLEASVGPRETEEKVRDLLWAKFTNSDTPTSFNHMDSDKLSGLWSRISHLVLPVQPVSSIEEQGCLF
Experiment [6] is described as follows: E. coli growth modulation, two-sided OD650, primary screen, E. coli filamentation project, strain DRC41, 24 h (AID 1093).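 Also: MC1000 strain lacking acrAB efflux and sulA so SOS filamentation is blocked; test concentration not given here.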 To be noted: OD650, 24 h, higher = more signal, called active from +8 up or from −8 down.
A short description of experiment [7]: small-molecule microarray binders of probe aLefty2, primary screen, biochemical, biotinylated probe, 635/667 nm fluorescence (AID 1094).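 Also: score merges spot fluorescence near 667 nm with spot signal-to-noise ratio.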 To be noted: higher = more signal.
For experiment [8], the system named is Noggin (protein binding on small-molecule microarray). Nature of the experiment: Noggin binders on small-molecule microarray, primary screen, biochemical, 635/667 nm fluorescence (AID 1095).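 Also: score merges 667 nm feature fluorescence with signal to noise over triplicate slides.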 To be noted: 635 nm fluorescence, higher = more signal.
For experiment [9], the target named is Neurogenic locus notch homolog protein 3 (Homo sapiens) (UniProt Q9UM47). Nature of the experiment: NOTCH3 binders on small-molecule microarray, primary screen, biochemical, 635/667 nm fluorescence (AID 1096). The settings on record: NOTCH3 binding, 635 nm fluorescence, higher = more signal.
Neurogenic locus notch homolog protein 3 (Homo sapiens), sequence (Q9UM47 whole entry, looked up): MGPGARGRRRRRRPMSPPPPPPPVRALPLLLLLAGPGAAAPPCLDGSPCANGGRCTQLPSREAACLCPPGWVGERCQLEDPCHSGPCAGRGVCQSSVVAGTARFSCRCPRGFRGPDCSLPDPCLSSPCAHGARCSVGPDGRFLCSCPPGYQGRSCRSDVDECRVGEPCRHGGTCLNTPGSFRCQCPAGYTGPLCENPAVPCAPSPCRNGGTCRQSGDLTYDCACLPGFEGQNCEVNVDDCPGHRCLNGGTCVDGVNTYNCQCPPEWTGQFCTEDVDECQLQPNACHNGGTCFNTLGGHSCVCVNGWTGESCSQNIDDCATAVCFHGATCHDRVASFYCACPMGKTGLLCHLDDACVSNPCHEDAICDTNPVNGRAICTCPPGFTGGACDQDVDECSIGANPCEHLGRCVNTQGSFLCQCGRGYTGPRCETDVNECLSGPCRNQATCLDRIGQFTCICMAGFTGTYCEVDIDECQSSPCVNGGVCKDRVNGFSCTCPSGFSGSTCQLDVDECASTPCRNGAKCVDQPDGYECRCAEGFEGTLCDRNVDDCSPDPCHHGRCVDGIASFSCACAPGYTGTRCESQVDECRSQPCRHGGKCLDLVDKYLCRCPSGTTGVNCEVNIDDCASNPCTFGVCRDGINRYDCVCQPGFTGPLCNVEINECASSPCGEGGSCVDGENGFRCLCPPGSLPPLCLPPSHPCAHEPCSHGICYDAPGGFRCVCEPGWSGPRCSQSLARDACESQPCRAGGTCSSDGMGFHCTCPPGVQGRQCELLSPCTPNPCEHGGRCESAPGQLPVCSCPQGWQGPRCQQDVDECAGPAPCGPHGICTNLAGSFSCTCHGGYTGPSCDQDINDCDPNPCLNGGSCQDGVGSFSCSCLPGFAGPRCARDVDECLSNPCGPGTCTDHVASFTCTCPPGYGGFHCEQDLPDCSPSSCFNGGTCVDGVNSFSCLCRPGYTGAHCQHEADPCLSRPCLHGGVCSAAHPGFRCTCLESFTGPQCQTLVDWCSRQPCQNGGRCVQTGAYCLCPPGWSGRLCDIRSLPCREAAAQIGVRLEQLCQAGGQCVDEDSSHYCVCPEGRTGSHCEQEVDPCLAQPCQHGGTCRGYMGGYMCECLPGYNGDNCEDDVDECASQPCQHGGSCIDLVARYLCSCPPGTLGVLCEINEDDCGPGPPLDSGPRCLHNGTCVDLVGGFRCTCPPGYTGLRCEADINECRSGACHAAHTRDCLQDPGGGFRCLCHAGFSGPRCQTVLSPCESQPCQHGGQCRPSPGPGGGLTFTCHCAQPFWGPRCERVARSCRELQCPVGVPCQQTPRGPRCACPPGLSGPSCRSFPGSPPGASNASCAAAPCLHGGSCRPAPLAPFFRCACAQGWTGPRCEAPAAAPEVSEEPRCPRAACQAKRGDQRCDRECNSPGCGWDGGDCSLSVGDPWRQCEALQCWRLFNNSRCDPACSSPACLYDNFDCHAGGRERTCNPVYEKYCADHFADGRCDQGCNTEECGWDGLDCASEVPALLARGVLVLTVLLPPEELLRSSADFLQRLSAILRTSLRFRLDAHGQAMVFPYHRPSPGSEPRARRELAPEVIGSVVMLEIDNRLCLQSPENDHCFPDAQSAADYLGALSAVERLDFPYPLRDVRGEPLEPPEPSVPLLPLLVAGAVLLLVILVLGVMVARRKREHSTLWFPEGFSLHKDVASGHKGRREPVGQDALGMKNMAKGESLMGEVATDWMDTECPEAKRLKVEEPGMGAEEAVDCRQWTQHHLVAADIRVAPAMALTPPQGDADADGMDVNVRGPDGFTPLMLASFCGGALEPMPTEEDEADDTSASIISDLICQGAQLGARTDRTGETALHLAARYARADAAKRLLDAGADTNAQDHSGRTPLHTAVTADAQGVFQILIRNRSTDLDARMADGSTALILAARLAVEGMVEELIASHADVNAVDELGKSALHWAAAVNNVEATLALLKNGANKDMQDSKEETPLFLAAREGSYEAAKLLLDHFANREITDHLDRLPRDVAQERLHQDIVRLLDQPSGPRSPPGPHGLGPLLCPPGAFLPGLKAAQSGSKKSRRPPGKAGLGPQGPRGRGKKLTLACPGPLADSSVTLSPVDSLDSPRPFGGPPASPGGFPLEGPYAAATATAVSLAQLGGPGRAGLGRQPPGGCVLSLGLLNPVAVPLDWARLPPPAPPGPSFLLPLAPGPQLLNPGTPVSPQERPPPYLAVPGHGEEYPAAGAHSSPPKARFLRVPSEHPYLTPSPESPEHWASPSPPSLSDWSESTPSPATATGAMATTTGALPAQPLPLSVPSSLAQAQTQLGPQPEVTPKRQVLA
Experiment [10] can be described thus: small-molecule microarray binders of probe aEGFR, primary screen, biochemical, biotinylated probe, 635/667 nm fluorescence (AID 1097).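 Also: probe is a biotinylated anti-EGFR antibody binding compounds printed on slides; score combines fluorescence near 667 nm and signal to noise of each spot.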 The settings on record: higher = more signal.
In experiment [11] the test system is Plasmodium falciparum Sir2 (PF13_0152, Sir2A). Nature of the experiment: pfSir2 binders on small-molecule microarrays, primary screen, biochemical, small-molecule microarray, 635 nm fluorescence (AID 1098).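 Also: score merges spot fluorescence intensity with its signal-to-noise ratio.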 The settings on record: small-molecule microarray binding, fluorescence 635 nm; higher = more signal.
Experiment [12] can be described thus: small-molecule microarray binders of probe aDKK1, primary screen, biochemical, biotinylated probe, 635/667 nm fluorescence (AID 1099).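 Also: score merges 667nm spot fluorescence with signal to noise across triplicate slides; reference of the scale not given here.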 The settings on record: higher = more signal.
Experiment [13] can be described thus: small-molecule microarray binders of probe aCHRDL2, primary screen, biochemical, biotinylated probe, 635/667 nm fluorescence (AID 1100). The settings on record: higher = more signal.
Experiment [14] is described as follows: splicing luciferase reporter signal modulators, primary screen, spliceosome inhibition project, cell-based, HEK293, splice +/- reporter (AID 1101).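 Also: HEK293 cells carrying a splicing-competent luciferase reporter gene; test concentration not given here.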 The settings on record: luminescence, 24 h, higher = more signal, called active from +8 up or from −8 down. On the technique in general: Reporter assays use an easily measured gene product as a stand-in for the process of interest.

The target of experiment [15] is Fibroblast growth factor 10 (Homo sapiens) (UniProt O15520). Nature of the experiment: FGF10 binders on small-molecule microarrays, primary screen, biochemical, small-molecule microarray, 635 nm fluorescence (AID 1102). To be noted: FGF10 binding, fluorescence 635 nm, higher = more signal.
Fibroblast growth factor 10 (Homo sapiens), sequence (O15520 whole entry, looked up): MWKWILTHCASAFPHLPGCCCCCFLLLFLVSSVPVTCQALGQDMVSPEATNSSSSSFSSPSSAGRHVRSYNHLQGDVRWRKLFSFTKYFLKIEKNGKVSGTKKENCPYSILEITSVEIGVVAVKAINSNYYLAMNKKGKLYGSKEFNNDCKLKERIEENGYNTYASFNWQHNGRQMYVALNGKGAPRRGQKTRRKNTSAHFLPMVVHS
The test system of experiment [16] is glycogen synthase kinase-3 (GSK3A per assay name; protocol says GSK3B). Nature of the experiment: GSK3 binders on small-molecule microarrays, primary screen, biochemical, small-molecule microarray, 635 nm fluorescence, GSK3A (AID 1103). Also: the record names both GSK3A and GSK3B. To be noted: small-molecule microarray binding, fluorescence 635 nm; higher = more signal.
For experiment [17], the target named is Epidermal growth factor receptor (Homo sapiens) (UniProt P00533). Nature of the experiment: EGFR binders on small-molecule microarrays, primary screen, biochemical, small-molecule microarray, 635 nm fluorescence (AID 1104).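 Also: score merges 667 nm emission intensity with spot signal to noise over triplicate slides.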 The settings on record: EGFR binding, higher = more signal.
Epidermal growth factor receptor (Homo sapiens), sequence (P00533 whole entry, looked up): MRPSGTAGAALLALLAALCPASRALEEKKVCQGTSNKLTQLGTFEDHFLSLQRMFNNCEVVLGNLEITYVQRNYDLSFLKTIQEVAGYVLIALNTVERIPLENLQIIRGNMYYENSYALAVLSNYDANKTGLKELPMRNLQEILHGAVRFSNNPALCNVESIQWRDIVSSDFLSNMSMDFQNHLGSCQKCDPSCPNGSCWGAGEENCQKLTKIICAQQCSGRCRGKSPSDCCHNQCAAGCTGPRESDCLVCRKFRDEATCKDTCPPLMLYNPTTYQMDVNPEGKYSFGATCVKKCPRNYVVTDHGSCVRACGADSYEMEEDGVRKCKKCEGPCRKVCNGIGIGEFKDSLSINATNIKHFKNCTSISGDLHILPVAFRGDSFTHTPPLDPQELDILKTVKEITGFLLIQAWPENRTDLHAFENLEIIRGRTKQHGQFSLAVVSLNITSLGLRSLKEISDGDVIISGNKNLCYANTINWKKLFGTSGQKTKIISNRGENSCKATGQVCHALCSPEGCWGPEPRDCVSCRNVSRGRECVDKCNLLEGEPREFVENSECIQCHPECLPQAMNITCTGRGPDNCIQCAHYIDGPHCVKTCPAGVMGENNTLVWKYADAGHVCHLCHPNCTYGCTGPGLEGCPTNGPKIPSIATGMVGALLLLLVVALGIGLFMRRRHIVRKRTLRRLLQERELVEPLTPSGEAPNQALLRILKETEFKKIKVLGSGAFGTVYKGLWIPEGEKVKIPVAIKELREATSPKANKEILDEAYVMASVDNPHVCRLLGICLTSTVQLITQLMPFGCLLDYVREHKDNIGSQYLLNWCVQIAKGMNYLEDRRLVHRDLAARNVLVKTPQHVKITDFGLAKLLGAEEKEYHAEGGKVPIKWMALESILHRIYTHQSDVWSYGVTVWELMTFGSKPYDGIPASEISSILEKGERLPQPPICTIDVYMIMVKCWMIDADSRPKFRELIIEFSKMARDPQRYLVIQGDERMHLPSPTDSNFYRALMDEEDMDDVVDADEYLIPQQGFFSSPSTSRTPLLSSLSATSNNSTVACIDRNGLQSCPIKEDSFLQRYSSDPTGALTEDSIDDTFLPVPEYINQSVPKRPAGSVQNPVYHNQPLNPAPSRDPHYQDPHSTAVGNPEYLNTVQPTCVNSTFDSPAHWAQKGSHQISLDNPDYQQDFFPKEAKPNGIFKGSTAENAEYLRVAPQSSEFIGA
Experiment [18] addresses Follistatin-related protein 3 (Homo sapiens) (UniProt O95633). Nature of the experiment: FSTL3 binders on small-molecule microarrays, primary screen, biochemical, small-molecule microarray, 635 nm fluorescence (AID 1105).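 Also: score merges emission near 667 nm and signal to noise per printed spot across three slides.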 The settings on record: FSTL3 binding, higher = more signal.
Experiment [19] addresses Dickkopf-related protein 1 (Homo sapiens) (UniProt O94907). The experiment in a line: DKK1 binders on small-molecule microarrays, primary screen, biochemical, small-molecule microarray, 635 nm fluorescence scan (AID 1106).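 Also: score merges emission near 667 nm with signal to noise over three replicate slides.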 The settings on record: DKK1 binding, higher = more signal.
The test system of experiment [20] is Inhibin beta A chain (activin A). Nature of the experiment: INHBA (activin A) binders on microarrays, primary screen, biochemical, small-molecule microarray, 635 nm fluorescence scan (AID 1107).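 Also: mouse activin A protein probed at 4.33 µg/mL on printed slides; score merges bound-protein fluorescence near 667 nm with spot signal-to-noise.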 The settings on record: small-molecule microarray binding, higher = more signal.

The source made the active and inactive calls.

Dickkopf-related protein 1 (Homo sapiens), sequence (O94907 whole entry, looked up): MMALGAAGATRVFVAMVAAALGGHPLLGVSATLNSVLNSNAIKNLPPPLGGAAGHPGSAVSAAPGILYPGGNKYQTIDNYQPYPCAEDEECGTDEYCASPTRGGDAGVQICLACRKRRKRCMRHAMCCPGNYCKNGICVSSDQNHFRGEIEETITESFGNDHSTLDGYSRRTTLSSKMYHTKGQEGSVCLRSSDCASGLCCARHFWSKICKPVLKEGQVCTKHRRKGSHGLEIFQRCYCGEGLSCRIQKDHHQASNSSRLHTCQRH
Follistatin-related protein 3 (Homo sapiens), sequence (O95633 whole entry, looked up): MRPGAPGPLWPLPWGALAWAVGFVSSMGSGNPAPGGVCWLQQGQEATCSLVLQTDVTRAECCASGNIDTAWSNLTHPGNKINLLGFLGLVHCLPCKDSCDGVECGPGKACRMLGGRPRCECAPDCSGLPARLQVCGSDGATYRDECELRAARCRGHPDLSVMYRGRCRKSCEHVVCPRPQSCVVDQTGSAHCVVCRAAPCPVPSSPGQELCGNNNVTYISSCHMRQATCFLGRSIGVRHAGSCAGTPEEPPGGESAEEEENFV

As to `CC(C)NC(=O)[C@@H]1c2ccccc2C(=O)N(CC23CC4CC(CC(C4)C2)C3)[C@H]1c1ccc(CO)cc1`, the composite z-score is 1.57 in experiment [1]; 2.68 in experiment [5]; -0.143 in experiment [7]; 0.701 in experiment [8]; 1.04 in experiment [9]; 0.0633 in [10]. In addition, the composite z-score turned out to be 1.45 in experiment [11]; 0.171 in experiment [12]; 0.46 in experiment [13]; 0.596 in experiment [15]; 1.23 in experiment [16]; 0.582 in [17]. The composite z-score is 1.28 in experiment [18], 0.651 in [19] and 0.43 in experiment [20]. Moreover, the z-score was -1.44 (inactive) in experiment [2]; -1.81 (inactive) in [3]; -0.241 (inactive) in [4]; 1.43 (inactive) in experiment [6]; -1.21 (inactive) in experiment [14].
For the compound `C[C@@H]1CCC2C(=O)N(Cc3ccccc3)C[C@@H](O)CN2[C@H]1c1ccc(Br)cc1` (stereo not given in full), the composite z-score was 1.39 in [1]; 1.5 in experiment [5]; -0.23 in experiment [7]; 0.542 in experiment [8]; 0.158 in experiment [9]; -0.115 in [10]. Besides, the composite z-score in experiment [11] is 0.892; in experiment [12], -0.276; in experiment [13], -0.441; in [15], 0.91; in experiment [16], 0.104; in [17] it was -0.0897. The composite z-score in [18] is 0.078; in [19], 0.228; in experiment [20], 0.203. Moreover, the z-score in [2] was -1.91 (inactive); in [3] it was -3.75 (inactive); in experiment [4] it was -0.26 (inactive); in experiment [6], 0.369 (inactive); in experiment [14], -1.89 (inactive).
Turning to `C=C(/C(=C/C[C@H](OC(C)=O)c1ccc(OCCO)cc1)c1cnc2ccccc2c1)C(C)C`, the composite z-score is 1.44 in experiment [1]; 1.67 in experiment [5]; -0.062 in experiment [7]; 1.58 in [8]; 1.1 in [9]; -0.204 in [10]. Moreover, the composite z-score is 0.659 in [11]; -0.523 in experiment [12]; -0.611 in experiment [13]; 1.49 in experiment [15]; 0.939 in experiment [16]; 0.333 in experiment [17]. In addition, the composite z-score in [18] was found to be 1.48; in [19], 0.658; in experiment [20], 1.64. Besides, the z-score in experiment [2] is -1.75 (inactive); in experiment [3], -2.26 (inactive); in [4], -1.03 (inactive); in experiment [6], 1.19 (inactive); in [14] it was -0.494 (inactive).
For `O=C1C[C@@H](O)[C@@H](O)[C@@H]2[C@@H]3C(=O)N(Cc4ccc5c(c4)OCO5)C(=O)[C@@H]3CC[C@@H]12`, the composite z-score in [1] was 0.555; in experiment [5], 1.01; in [7], -0.072; in [8], 0.495; in experiment [9], 1.12; in experiment [10], 0.0414. Also, the composite z-score in experiment [11] was 0.27; in experiment [12] it was -0.159; in experiment [13], -0.562; in [15], 0.715; in experiment [16] it was 0.45; in experiment [17] it was 0.428. In addition, the composite z-score in experiment [18] amounted to 0.675; in experiment [19], 0.78; in experiment [20] it was 0.365. Also, the z-score was 0.489 (inactive) in experiment [2]; 0.481 (inactive) in experiment [3]; -0.246 (inactive) in experiment [4]; 0.701 (inactive) in experiment [6]; 0.706 (inactive) in experiment [14].
Turning to `CC(C)(C)N1CC=CC23O[C@@H]4C=CCCOC(=O)C4[C@H]2C(=O)N(CCCCCO)[C@@H]3C1=O` (stereo not given in full), the composite z-score in experiment [1] was 0.937; in experiment [5] it was 1.74; in experiment [7] it was -0.13; in experiment [8], 0.304; in experiment [9], 0.0136; in experiment [10], 0.0912. In addition, the composite z-score is 1.87 in experiment [11]; -0.399 in [12]; 0.0199 in experiment [13]; -0.0123 in experiment [15]; 0.126 in experiment [16]; -0.0688 in [17]. Besides, the composite z-score in experiment [18] was -0.361; in experiment [19], -0.236; in [20] it was 0.773. Also, the z-score in experiment [2] was 0.37 (inactive); in experiment [3] it was 0.501 (inactive); in experiment [4], -0.215 (inactive); in [6], 0.261 (inactive); in [14] it was 0.164 (inactive).
`COCCOC(=O)N1C(=O)[C@@]2(c3cc(C#Cc4ccc(OC)cc4)ccc31)[C@H](C(=O)N1CCN(c3ncccn3)CC1)[C@H]1C(=O)O[C@H](c3ccccc3)[C@H](c3ccccc3)N1[C@@H]2c1ccc(OCCO)cc1`: the composite z-score was determined as 1.55 in [1]; 2.12 in experiment [5]; 0.192 in experiment [7]; 0.918 in experiment [8]; 1.11 in experiment [9]; 0.232 in [10]. The composite z-score was 0.593 in experiment [11]; 0.61 in [12]; 0.628 in experiment [13]; 0.968 in experiment [15]; 0.043 in experiment [16]; 0.624 in experiment [17]. The composite z-score turned out to be 1.11 in experiment [18], 1.19 in experiment [19] and 1.03 in experiment [20]. For the same compound, the z-score in [2] was 2.04 (inactive); in experiment [3] it was 1.46 (inactive); in experiment [4], 5.06 (inactive); in experiment [6], -0.371 (inactive); in experiment [14], 0.688 (inactive).
